# 3T3 cytotox: Cytotoxic Profiling in NIH 3T3 Cell Line of Diverse Libraries Using Quantitative High-Throughput Screening; NIH 3T3 viability, CellTiter-Glo ATP luminescence, 48-72 h; Potency, µM (doses to about 96.7 µM), most hits filed as inhibitors; hit rate 4.3% among 94,000; AID 1345082, 2018; note: nearly all actives have a fitted effect of over 55% in size
#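 Mouse fibroblast NIH 3T3 cells, 400 per well, received compound via pintool and were incubated for 48 or 72 hr prior to CellTiter-Glo ATP luminescence measurement.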
# hNpr1 antagonist: Natriuretic polypeptide receptor (hNpr1) antagonism - Primary qHTS. HEK293 hNpr1 GloSensor cGMP, ANP-stimulated luminescence. Atrial natriuretic peptide receptor 1 (Homo sapiens), P16066. Potency, µM (highest dose often 46.3 µM), actives largely listed as inhibitors. hit rate 1.6% among 76,000. AID 1347048, 2019; calls by dose curve; note: nearly all actives have a fitted effect of over 60% in size
# Target sequence (P16066 whole entry, looked up): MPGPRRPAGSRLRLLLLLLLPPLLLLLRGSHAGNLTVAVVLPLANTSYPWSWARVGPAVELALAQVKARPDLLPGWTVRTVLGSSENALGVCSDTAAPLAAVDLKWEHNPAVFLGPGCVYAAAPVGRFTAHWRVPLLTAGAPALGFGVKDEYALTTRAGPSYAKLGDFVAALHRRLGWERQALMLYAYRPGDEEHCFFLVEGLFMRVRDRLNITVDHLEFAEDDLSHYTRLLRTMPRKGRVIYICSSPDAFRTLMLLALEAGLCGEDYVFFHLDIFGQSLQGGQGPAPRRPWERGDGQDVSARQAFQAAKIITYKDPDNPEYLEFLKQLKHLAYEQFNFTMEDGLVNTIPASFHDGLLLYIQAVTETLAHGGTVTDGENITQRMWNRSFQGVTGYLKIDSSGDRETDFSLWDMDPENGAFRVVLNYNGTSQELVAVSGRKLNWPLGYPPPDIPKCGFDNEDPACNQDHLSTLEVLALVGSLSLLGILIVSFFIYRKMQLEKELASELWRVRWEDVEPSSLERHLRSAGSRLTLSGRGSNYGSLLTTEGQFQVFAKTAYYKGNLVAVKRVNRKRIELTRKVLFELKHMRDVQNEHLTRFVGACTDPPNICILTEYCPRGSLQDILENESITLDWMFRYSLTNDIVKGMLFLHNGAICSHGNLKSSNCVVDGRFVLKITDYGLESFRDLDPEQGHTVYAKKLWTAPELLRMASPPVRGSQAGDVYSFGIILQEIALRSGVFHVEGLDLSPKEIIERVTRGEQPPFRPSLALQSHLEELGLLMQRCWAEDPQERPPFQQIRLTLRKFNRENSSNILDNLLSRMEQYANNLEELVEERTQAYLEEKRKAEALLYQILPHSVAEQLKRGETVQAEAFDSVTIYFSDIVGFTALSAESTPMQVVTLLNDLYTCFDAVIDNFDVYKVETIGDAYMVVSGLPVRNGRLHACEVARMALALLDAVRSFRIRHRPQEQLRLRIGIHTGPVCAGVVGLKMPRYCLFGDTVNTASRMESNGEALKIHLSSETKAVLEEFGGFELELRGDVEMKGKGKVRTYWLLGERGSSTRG
#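 Compound pre-incubated 30 min at room temperature on GloSensor-loaded HEK293 cells stably carrying hNpr1 and the pGS-40F cGMP biosensor. Stimulation uses hNppA at 0.1 nM final; luminescence is taken at baseline and 20 min post-agonist.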
# FLuc inh: Firefly luciferase inhibition profiling of diverse chemical library using quantitative high-throughput screening | Luciferin 4-monooxygenase (Photinus pyralis), P08659 | purified P. pyralis luciferase, luminescence, biochemical | hit rate 2.5% among 76,000 | Potency, µM (series often up to 115 µM), usual class: inhibitors; note: nearly all actives have a fitted effect of over 65% in size
#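 FLuc 10nM, D-luciferin 10uM, ATP 10uM, Mg acetate 10mM, Tris acetate pH 7.5, Tween/BSA; cpd qHTS; enzyme added last; CCD luminescence.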
# HEK293 tox: Cytotoxic Profiling in HEK 293 Cell Line of Diverse Libraries Using Quantitative High-Throughput Screening; Potency, µM (highest dose often 115 µM), most hits filed as inhibitors; HEK 293 viability, ATP luminescence (CellTiter-Glo), 48-72 h; hit rate 6.6% among 94,000; note: nearly all actives have a fitted effect of over 60% in size
#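 Cells seeded first (HEK 293, 250 cells/well), then compound added by pintool. Incubation ran 48 or 72 hr at 37 degree Celsius. CellTiter-Glo was added and luminescence imaged after 10 min at room temperature.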
# Numbers stand for hits; – = inactive; ? = inconclusive; · = no result shown. This is a sample that favours compounds with a hit; in the whole collection about 11% have one here. Unless noted, calls come from the whole dose curve; as a rule, active = well fitted curve in the direction sought with a large enough effect; inconclusive = small, poorly fitted or top-dose-only effect, or another doubt; inactive = no such curve, though single readings can be large; an effect the other way counts as inactive or inconclusive.
SMILES,3T3 cytotox,hNpr1 antagonist,FLuc inh,HEK293 tox
CC1(COCC2CC2)COc2ccc(C(=O)Nc3ccc(Cl)cc3)cc2N1 (centres undefined),35µM,?,–,28µM
CCOC(=O)C(Cc1cccc(N2CCN([S+](=O)([O-])c3c(Cl)cccc3Cl)CC2)c1)OC (centres undefined),?,·,·,20µM
CN1C[C@@H](F)[C@@H](OCc2nc3ccc(C(F)(F)F)cc3[nH]2)C1,?,–,50µM,–
O=C(NCCc1ccccc1)C1CCCN(c2ccnc3ccnn23)C1 (centres undefined),–,·,·,?
COc1ccc(-c2nc(CN3CC[C@H]4CC[C@@H](C3)N4)c(C)o2)c(OC)c1C,?,–,–,?
O=C(CCN1c2ccccc2Sc2ccccc21)N1CCCC(c2nc(C3CCOCC3)no2)C1 (centres undefined),?,–,–,39.8µM
COC(=O)[C@@H]1Cc2ncn(Cc3ccc(OC)cc3)c2CN1S(=O)(=O)c1ccc(F)cc1,79µM,–,–,–
CCCn1cc(CNC(=O)c2ccc3c(c2)n(CC)c(=O)c2ccnn23)c(C)n1,?,–,–,79µM
O=C(c1cccc(Cl)c1)N1CCCC(C(=O)N2CCCC(c3nc4ncccc4[nH]3)C2)C1 (centres undefined),–,·,·,–
CC(C)(C)OC(=O)N1CC(Nc2ccc(Oc3ccccc3)cc2)C1,?,·,·,89.1µM
CC(C)(C)OCC(O)CN1CCC(=O)N(CC2CC2)Cc2cc(F)ccc21 (centres undefined),–,·,·,?
CC(C)c1cccc(NC(=O)Cn2cccc2-c2nc(-c3ccc4c(c3)OCO4)no2)c1,28µM,–,–,?
CN(C)C(=O)NC1CCCN(c2ccc3nnc(-c4ccccc4)n3n2)C1 (centres undefined),45µM,·,·,?
COc1cc(OC)cc(C(=O)NC2CCN(c3cc(-c4ccc(F)cc4)[nH]n3)C2)c1 (centres undefined),?,–,–,?
Cc1ccc(NC(=O)CCC2CCN(C(=O)c3ccccc3)CC2)cc1F,?,–,?,28µM
CNC(=O)CCn1ncc2cc(OCc3ccccc3-c3cccc(OC)c3)ccc21,?,–,45µM,79µM
Cc1ccc(NC(=O)N2CCCC(Cn3c(C)cnc3C3CC3)C2)cc1C (centres undefined),?,·,·,–
O=C(Cc1c[nH]c2ccccc12)NC1CCCc2c1[nH]c1ccc(F)cc21 (centres undefined),31.6µM,–,–,35.5µM
O=c1cc(-c2cccnc2)oc2c(-c3cccc(F)c3)nccc12,?,–,–,–
O=C(NCc1ccc(-c2cnc3c(Oc4ccccc4)nccn23)cc1)c1cccc(O)c1,?,?,–,?
O=C(NC1CCCCCC1)c1ccc2nccn2c1,–,–,39.8µM,?
O=C(Cc1ccc(F)cc1)NC1CCN(c2cc(-c3ccccc3)[nH]n2)CC1,?,–,–,?
COc1cccc(CNC(=O)C2Cn3cccc3C(=O)N2Cc2cccnc2)c1 (centres undefined),–,–,–,–
O=C(NCCc1ccccn1)[C@@H]1C[C@@H](c2ccc(F)cc2)N(CCOc2ccccc2)C1,?,–,–,?
O=S(=O)(c1ccc(Cl)cc1)c1nnn2c1nc(N1CCCCC1)c1ccccc12,–,·,·,–
SMILES,3T3 cytotox,hNpr1 antagonist,FLuc inh,HEK293 tox
COc1ccc(CN2CCN(c3nc(C)ccc3C#N)CC2CCO)cc1C (centres undefined),?,–,–,50µM
O=C(NC1CCCCC1)N[C@H]1[C@H](O)[C@@H](N2CCC(Cc3ccccc3)CC2)[C@@H]2OC[C@H]1O2,?,–,–,?
CNC(=O)N1CCC(C2CCN(C(=O)CCc3c(C)nn(C)c3C)C2)CC1 (centres undefined),–,·,·,–
CCNC(=O)N1C[C@@H](F)[C@@H](OCc2nc3ccc(C)cc3[nH]2)C1,–,–,63µM,–
COc1cccc(NC(=O)C2(C)CCCc3cnc(N(C)C)nc32)c1 (centres undefined),?,–,–,?
CC(=O)Nc1cccc(-c2ccc3c(n2)CN(Cc2nc4ccccc4s2)C(=O)CO3)c1,?,–,?,?
CN(C)c1ncc2c(n1)C(C)(C(=O)Nc1cccc(F)c1)CCC2 (centres undefined),?,–,–,?
CCN(CC)Cc1nc(C2(O)CCN(Cc3ccccc3C(F)(F)F)CC2)cs1,?,–,–,89µM
O=C(NC1CCCN(c2ccc3nnc(-c4ccccc4)n3n2)C1)c1ccccc1 (centres undefined),28µM,·,·,35µM
CCN1c2cc(C(=O)Nc3cccc(C(F)(F)F)c3)ccc2C(=O)N2CCCCC21 (centres undefined),?,–,–,28µM
CN1CCCN(C(=O)CC2CCCC2)c2ccccc21,?,–,–,?
C=CCNC(=O)c1cnn2ncccc12,–,–,50µM,–
CC(C)n1ccnc1CN1CCCC12CCN(c1ccc(C(F)(F)F)cn1)CC2,?,–,–,35µM
C[S+](=O)([O-])N1CCc2nc(-c3ccc(Cl)cc3)nc(-c3ccccc3)c2C1,–,–,–,–
COc1ccc(C(=O)NC2CCN(c3ccc4nnc(-c5ccccc5)n4n3)CC2)cc1,?,·,·,79µM
CC1=C[C@@H](CNCc2ccc(C#N)cc2)[C@H](C(C)C)C[C@H]1Cc1nnc(C(C)(C)C)o1,?,–,–,?
COc1ccc2c(c1)c(CN1CCOCCNC(=O)CC1)cn2C(C)C,?,–,–,?
COc1ccc(-c2ccc(C(=O)Nc3ccc(Cl)cc3)cc2)nn1,–,·,·,–
Cc1nc(-c2c3n(c(=O)n(CC(=O)Nc4ccccc4Cl)c2=O)CCCCC3)no1,–,–,–,?
CN(C)CCNC(=O)C(C)(C)Oc1nn(CCOc2ccccc2)c2ccccc12,25µM,–,–,89µM
CNC(=O)c1ccc2nc(-c3ccccn3)oc2c1,–,·,·,–
CCOC(=O)C1(Cc2ccc(OC)cc2)CCNCC1,–,–,–,–
CCNC(=O)c1ccc2c(c1)OCCN(c1cccc(OC(F)(F)F)c1)C2,?,–,–,?
N#Cc1cccc(CN2CCOC[C@H]2c2ncc(-c3ccc(C(F)(F)F)cc3)[nH]2)c1,?,?,–,89µM
CN1C[C@@H](NC(=O)CC(C)(C)CC(=O)O)C[C@H]1c1nc(-c2ccccc2)no1,–,–,?,–
SMILES,3T3 cytotox,hNpr1 antagonist,FLuc inh,HEK293 tox
COc1ccc(CN[C@@H]2C=C[C@@H](c3c(C)nn(-c4ccc(OC)cc4)c3C)C2)cc1,31.6µM,–,?,50.1µM
Cn1nc(-c2cccc(F)c2)c(N2CCCCC2)c1NC(=O)NCc1ccccc1,22µM,·,·,28µM
COc1cccc(Nc2ncc3c(n2)C(C)(C(=O)NCCN2CCOCC2)CC3)c1 (centres undefined),?,–,–,?
COc1ccccc1-c1[nH]nc2ncc(-c3cccnc3OC)nc12,10µM,–,–,10µM
Nc1nc(C2CC(N)C2)cc(N2CCN(C3CCCC3)C(=O)C2)n1 (centres undefined),–,–,–,–
COc1cc(NC(=O)COc2ccc(-c3nnc4n3CCCC4)cc2)cc(OC)c1OC,?,–,–,–
